# Most compounds without a hit are left out; they make up all but 2.3% or so of the library.
# Exocytosis inh = blocks lytic granule exocytosis; TALL-104 LAMP-1 surface exposure, flow cytometry; cells stimulated with thapsigargin and PMA; inhibition, % at 10 µM; 0.66% of 360,000 active;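 active means inhibition above about 55%, limit read from the data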
# ABHD5 PLIN5 PPI = blocks binding of human ABHD5 to perilipin-5. inhibition, % at 4 µM. AID 602281. 0.78% of 360,000 active. Q00G26+Q8WTS1. Split G. princeps luciferase complementation, luminescence, 4 h;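 active means inhibition above the mean inhibition across every tested compound plus 3 SD, cut at about 22% in these data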;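 further: 0% = DMSO only wells and the 100% control is not disclosed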
# HTR2A ag = activates the mouse 5-HT2A serotonin receptor | P35363 | CHO-K1 mHTR2A beta-arrestin complementation, luminescence; percent of 30 µM serotonin response | activation, % at 7.6 µM | 0.66% of 360,000 active | AID 624169;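 active means activation above a run cutoff, the mean activation of all tested compounds plus 3 SD, cut at about 14% in these data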;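 further: 0% = plate median of compound wells and 100% = 30 µM serotonin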
# Beta2AR agonist = activates human beta-2 adrenergic receptor causing internalization | P07550 | Am2.2-beta2AR cells, FAP receptor internalization, flow cytometry | response, % (no concentration beside the values) | 0.43% of 340,000 active;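 active means response above a set limit, near 3 SD of response in nonfluorescent compounds, cut at about 42% in these data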
# NTR1 ag = NTR1 (human) agonism. P30989. NTR1-U2OS beta-arrestin-GFP spot imaging, agonist mode. activation, % at 20 µM. 0.17% of 330,000 active;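 active means activation at or above 40% of the spot to cytoplasm intensity ratio, with at least 20 cells analyzed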;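 further: 0% = DMSO without peptide and 100% = 100 nM NTR1 peptide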
# Exocytosis CP01 = blocks lytic granule exocytosis. shares compounds with Exocytosis inh. TALL-104 cells, LAMP-1 externalization, flow cytometry; stimulated with PMA plus thapsigargin. inhibition, % at 10 µM. 11% of 1,500 active; in the data active means inhibition above about 60%;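 further: 0% = stimulated vehicle wells and 100% = unstimulated wells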
# Active calls of the source: *; x = no result shown.
SMILES,Exocytosis inh,ABHD5 PLIN5 PPI,HTR2A ag,Beta2AR agonist,NTR1 ag,Exocytosis CP01
COc1ccc(-n2ccnc2CN2CCCC(CO)(Cc3cccc(OC)c3)C2)cc1 (configuration not stated),60*,0,-1,-8,0,-13
OC(CNCCC1C=Nc2ccccc21)Cn1c2ccc(Cl)cc2c2cc(Cl)ccc21 (configuration not stated),71*,20,8,23,x,12
Cc1cccc(NC(=O)c2ccc(-n3cncn3)c([N+](=O)[O-])c2)c1,-9,1,-3,-1,0,x
CCOc1ccc(C2NC(=O)C(C#N)=C(S)N2c2ccc(C)cc2)cc1OC (configuration not stated),1,-26,2,4,1,x
O=C(CN1CCN(CC(=O)Nc2cccc(F)c2)CC1)NCC1(N2CCOCC2)CCCCC1,2,1,1,7,1,x
O=C(NCc1ccccc1Cl)c1ccncc1,66*,6,2,5,-1,-4
Clc1ncnc2c1oc1ccccc12,72*,-1,0,0,5,-4
O=C(NC1CC1)c1cccc(NC(=O)C2CCN(S(=O)(=O)c3ccccc3C(F)(F)F)CC2)c1,0,-7,-7,x,x,x
COc1ccc(C2CC(=O)Oc3c(C(CCN4CCCC(C)C4)c4ccc(N(C)C)cc4)c(OC)cc(OC)c32)cc1 (configuration not stated),72*,5,-9,12,2,-2
O=C(O)C1C2CCC(O2)C1C(=O)Nc1ccccc1Br (configuration not stated),-5,10,2,-5,4,x
Cc1nc2c(-c3ccccc3)cnn2c(N)c1-c1ccccc1,11,-5,0,13,15,x
CCCN(CCC)S(=O)(=O)c1cccc(-c2csc(C)n2)c1,59*,-2,-3,-4,0,-5
CCCCN1C[C@H](Cc2ccccc2)[C@@H](CC(=O)NC)C1=O,-1,6,-3,x,x,x
O=C(N/N=C/c1ccc(-c2cccc([N+](=O)[O-])c2)o1)[C@H]1C[C@@H]1c1ccccc1,-1,-2,-4,-1,3,x
Clc1ccc(CSc2nncn2-c2ccc3c(c2)OCCO3)cc1,72*,0,-4,6,0,-12
COc1ccc(/C=C2\Cc3ccccc3C2=O)cc1OC,1,4,-5,1,x,x
CC(C)Oc1ccc(Cc2cnc(=S)[nH]c2N)cc1,0,-4,5,-3,0,x
COc1ccc2nc3cc(Cl)ccc3c(Nc3ccc(O)c(CN4CCN(C)CC4)c3)c2c1,66*,6,-10,10,x,75*
CC(=O)c1cccc(NC(=O)Nc2nc(C)cc(C)n2)c1,0,2,-3,-4,0,x
COc1ccccc1CN1C[C@@H]2C[C@@H](C3=Cc4cc(Cl)ccc4OC3)N3CCC[C@@]23C1=O,56*,8,-6,-4,1,-2
CCCCSCCCNC(=O)c1ccc(CS(=O)(=O)c2ccccc2OC)o1,94*,-1,2,-6,3,-13
O=C(c1cccs1)N1CCCC(c2nc3c(nnn3Cc3c(Cl)cccc3Cl)c(=O)[nH]2)C1 (configuration not stated),77*,8,3,3,2,-9
O=C(c1cc(COc2ccc(F)cc2Cl)on1)N1C[C@H]2CC[C@H]1C2,-3,5,-2,-10,1,x
COc1ccc(C(CCNCc2ccc(N(C)C)cc2)C(C)C)cc1 (configuration not stated),69*,3,-6,27,6,-13
COc1cccc(NC(=O)Nc2nc(-c3ccc(OC)c(OC)c3)cs2)c1,78*,-7,9,33,0,87*
SMILES,Exocytosis inh,ABHD5 PLIN5 PPI,HTR2A ag,Beta2AR agonist,NTR1 ag,Exocytosis CP01
Cc1ccc2cc(C)c3nnc(SCc4ccc(C(=O)O)cc4)n3c2c1C,-4,0,2,0,3,x
Cc1onc(-c2ccccc2Cl)c1C(=O)N1CCC(Cc2ccccc2)CC1,84*,2,-2,-1,2,-12
COc1cccc(CN2C(=O)C(C)N(C(=O)c3c(F)cccc3F)c3ccccc32)c1 (configuration not stated),56*,-7,-4,21,11,8
COc1ccc(C(C(=O)NC2CCCCC2)N(C(=O)c2ccco2)c2ccccc2OC)cc1 (configuration not stated),23,-2,4,1,1,x
O=C(c1cccc(S(=O)(=O)N2CCN(c3ccccc3)CC2)c1)N1CCN(c2ccccc2O)CC1,-3,-4,-4,-10,4,x
COc1ccc(CCNC(=O)Nc2nc(C(N)C3CCCCC3)cs2)cc1OC (configuration not stated),14,4,-6,x,x,x
C/C(=N\NC(=O)COc1ccc(C)cc1C(C)C)c1ccc(-n2ccnc2)cc1,48,4,-1,2,4,x
COc1ccc(-n2nc(C(=O)NCC(=O)Nc3cccc(Cl)c3)c3ccccc3c2=O)cc1,19,-6,13,6,1,x
Cc1cc(C)nc(Nc2nc(-c3ccccc3)cs2)n1,76*,9,-2,-5,2,-6
CC(=O)Nc1c(C(=O)O)ccc(C)c1OCc1ccccc1,2,0,-4,5,x,x
C#CCNC(=O)C1=C[C@@H](c2coc3ccccc3c2=O)C[C@@H](OCc2ccc(CO)cc2)O1,88*,3,1,-13,5,-5
CCc1nc2sc(C(C)=O)c(N)c2c2c1CCCC2,64*,-7,4,-3,2,-11
CCOC(=O)C1(C)CCCN(C(=O)c2cc(OC)c(OC)c(OC)c2)C1 (configuration not stated),-2,-1,0,x,x,x
O=S(=O)(Nc1cccc(S(=O)(=O)N2CCCCCC2)c1)c1ccccc1,74*,-8,-2,-2,-1,-5
O=C(/C=C/c1ccccc1)NC(NC(=S)Nc1cc(Cl)ccc1Cl)C(Cl)(Cl)Cl (configuration not stated),9,0,9,-3,2,x
CCN(CC)c1ccc2cc(-c3nc(-c4cc5ccccc5oc4=O)cs3)c(=O)oc2c1,81*,3,6,-34,x,14
Cn1c(NCC(O)c2ccccc2)nc2c1c(=O)n(Cc1ccc(Cl)c(Cl)c1)c(=O)n2C (configuration not stated),92*,-1,-3,-14,17,14
Cc1ccc2nc(-c3ccccc3)c(Cc3cccc(F)c3)n2c1,-9,-5,-8,x,x,x
